Results filed as inconclusive are left out. Activity calls are given as the source filed them. Calls follow the shape of the dose curve; as a rule, active = well fitted inhibition curve with a large enough effect in the signal ratio, with a control signal flat (not every such curve was filed as active); inconclusive = small, poorly fitted or top-dose-only effect, or effect the other way, or a change in a side signal; inactive = flat fitted curve, though single readings scatter; the % refers to the signal ratio.
Biological target: Peroxisome proliferator-activated receptor gamma (Homo sapiens) (UniProt P37231)
Sequence (P37231 whole entry, looked up): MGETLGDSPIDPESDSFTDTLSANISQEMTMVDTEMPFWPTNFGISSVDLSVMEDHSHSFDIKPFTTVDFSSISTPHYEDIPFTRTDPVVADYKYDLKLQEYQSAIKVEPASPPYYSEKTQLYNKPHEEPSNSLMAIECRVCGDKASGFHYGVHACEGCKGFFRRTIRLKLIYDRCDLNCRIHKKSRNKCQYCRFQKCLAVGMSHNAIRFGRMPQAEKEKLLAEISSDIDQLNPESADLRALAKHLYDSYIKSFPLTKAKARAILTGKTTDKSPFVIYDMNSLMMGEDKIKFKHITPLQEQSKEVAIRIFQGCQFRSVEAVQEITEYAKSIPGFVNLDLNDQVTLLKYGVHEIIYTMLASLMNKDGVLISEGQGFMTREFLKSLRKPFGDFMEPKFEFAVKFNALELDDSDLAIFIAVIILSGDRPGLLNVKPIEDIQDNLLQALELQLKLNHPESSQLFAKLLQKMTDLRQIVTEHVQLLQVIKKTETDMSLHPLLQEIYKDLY
Test: qHTS assay for small molecule antagonists of peroxisome proliferator-activated receptor gamma signaling (AID 588537);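 as to activity, negative = inhibition: reporter cells co-stimulated with 50 nM rosiglitazone agonist during compound treatment; % of control where 0% means no effect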
Conditions: HEK293 PPARg-UAS-bla, beta-lactamase ratio, antagonist mode; series mostly up to 76.8 µM; activity, negative = inhibition: at the top concentration
Source text: NIH Chemical Genomics Center [NCGC]
U.S. Environmental Protection Agency [EPA]
National Institutes of Environmental Health Sciences [NIEHS]
National Toxicology Program [NTP]
The Peroxisome proliferator-activated receptors (PPARs) are lipid-activated transcription factors of the nuclear receptor superfamily with three distinct subtypes namely PPAR alpha, PPAR delta (also called PPAR beta) and PPAR gamma. All these subtypes heterodimerizes with Retinoid X receptor (RXR) and these heterodimers regulate transcription of various genes. PPAR-gamma (glitazone receptor) ligands have been used in the treatment of type 2 diabetes and dyslipidaemia. It is involved in the regulation of glucose and lipid metabolism. PPAR-gamma activates certain genes like Paraoxonase 1 which is responsible for hydrolyzing organophosphates. PPAR-gamma ligands may also be therapeutically important in the treatment of coronary artery disease, obesity and cancer and atherosclerosis.
NCGC Assay Protocol Summary
Using a beta-lactamase reporter-gene under control of Peroxisome Proliferator-Activated-gamma (PPAR-gamma) response element, a cell-based assay [GeneBLAzer PPAR-gamma-UAS-bla assay developed by Invitrogen] was used to measure PPAR-gamma ligands signaling. GeneBLAzer PPAR-gamma-UAS-bla-HEK293 cells were used with assay medium containing 1% charcoal/dextran treated FBS. The assay was performed in clear bottom black Greiner 1536-well plates. Library compounds were measured for their ability to inhibit the reporter gene activity. Compounds were screened in a titration series in 1536-well format. The fluorescence intensity (405 nm excitation, 460/530 nm emission) was measured using an EnVision plate reader. Data was normalized relative to Rosiglitazone control (50 nM, 100%), and DMSO only wells (basal, 0%). Concentration-response titration points for each compound were fitted to the Hill equation yielding concentrations of half-maximal inhibition (IC50) and maximal response (efficacy) values.
qHTS protocol for PPAR-gamma beta-lactamase assay in antagonist mode
[Step] [Parameter] [Value] [Description]
1. Reagent; 5 uL; 3000 cells/well
2. Incubation; 37 C for 6-6.5 hrs
4. Controls (GW9662, PPAR-gamma antagonist); 23 nL,
5. Agonist (Stimulator); 1uL; Rosiglitazone at 50 nM (final) concentration
6. Incubation; 37 C for 16 hrs
7. Detection reagent; 1 uL of CCF4-dye
8. Incubation; RT for 2 hrs
9. Detection; Fluorescence; Envision plate reader

Row | Compound | activity, negative = inhibition | Potency
1 | O=C1NC(=O)C(c2ccccc2)(c2ccccc2)N1 | -3.46% (inactive) | –
2 | CCCCC1C(=O)N(c2ccccc2)N(c2ccccc2)C1=O | -0.484% (inactive) | –
3 | CC/C(=C(\c1ccccc1)c1ccc(OCCN(C)C)cc1)c1ccccc1 | -19.8% (inactive) | –
4 | O=c1c(O)c(-c2ccc(O)cc2)oc2cc(O)cc(O)c12 | – | inactive
5 | CC(=O)c1ccc(S(=O)(=O)NC(=O)NC2CCCCC2)cc1 | 8.45% (inactive) | –
6 | O=C(O)Cc1cccc2ccccc12 | 4.96% (inactive) | –
7 | CCCNC(=O)NS(=O)(=O)c1ccc(Cl)cc1 | 8.77% (inactive) | –
8 | CCn1cc(C(=O)O)c(=O)c2ccc(C)nc21 | – | inactive
9 | O=c1c(-c2ccc(O)cc2)coc2cc(O)ccc12 | -9.99% (inactive) | –
10 | O=C(O)c1cc(-c2ccccc2)nc2ccccc12 | -3.6% (inactive) | –
11 | O=c1cc(-c2ccc(O)cc2)oc2cc(O)cc(O)c12 | – | 44.7 µM (active)
